The full data set covers some 7,900 targets. This sample favours those with a hit. About 0.6% of all pairs of compound and target were hits.
compound: COc1cc2ncnc(Nc3ccc(F)c(Cl)c3)c2cc1OCCCN1CCOCC1 [gefitinib]; test: log2 fold change, soluble protein after heating vs DMSO (PISA); higher = thermal stabilisation; K562 cells, 10 uM, 30 min; active = over 0.2 and 3.5 SD of the protein, either way, in both replicates (recomputed)
Summary of the method: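 K562 cells at 2×10^6 cells/mL were given 10 μM compound for 30 min. Aliquots then went through 3 min of heating across 48°C-58°C, were pooled, and were extracted in PBS with 0.5% NP-40 at 4°C, and the supernatant after 21,000xg for 90 min was quantified by TMTpro 16plex LC-MS/MS with channel sums equalised. Thermal stability relative to control samples, from duplicates, is given as log2 fold change.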

Sequence of UniProt Q02750 (Q02750 whole entry, looked up): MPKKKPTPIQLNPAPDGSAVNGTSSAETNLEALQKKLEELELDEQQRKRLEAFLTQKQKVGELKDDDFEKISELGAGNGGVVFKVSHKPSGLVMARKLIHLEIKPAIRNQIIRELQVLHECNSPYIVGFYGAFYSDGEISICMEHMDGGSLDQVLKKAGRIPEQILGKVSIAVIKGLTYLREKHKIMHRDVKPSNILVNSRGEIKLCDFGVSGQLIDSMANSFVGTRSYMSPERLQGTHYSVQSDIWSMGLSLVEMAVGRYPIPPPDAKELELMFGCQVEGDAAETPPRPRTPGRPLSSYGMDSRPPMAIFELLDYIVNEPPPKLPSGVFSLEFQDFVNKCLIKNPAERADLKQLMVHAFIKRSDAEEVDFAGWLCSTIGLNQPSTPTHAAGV
Sequence of UniProt Q7Z4S6 (Q7Z4S6 whole entry, looked up): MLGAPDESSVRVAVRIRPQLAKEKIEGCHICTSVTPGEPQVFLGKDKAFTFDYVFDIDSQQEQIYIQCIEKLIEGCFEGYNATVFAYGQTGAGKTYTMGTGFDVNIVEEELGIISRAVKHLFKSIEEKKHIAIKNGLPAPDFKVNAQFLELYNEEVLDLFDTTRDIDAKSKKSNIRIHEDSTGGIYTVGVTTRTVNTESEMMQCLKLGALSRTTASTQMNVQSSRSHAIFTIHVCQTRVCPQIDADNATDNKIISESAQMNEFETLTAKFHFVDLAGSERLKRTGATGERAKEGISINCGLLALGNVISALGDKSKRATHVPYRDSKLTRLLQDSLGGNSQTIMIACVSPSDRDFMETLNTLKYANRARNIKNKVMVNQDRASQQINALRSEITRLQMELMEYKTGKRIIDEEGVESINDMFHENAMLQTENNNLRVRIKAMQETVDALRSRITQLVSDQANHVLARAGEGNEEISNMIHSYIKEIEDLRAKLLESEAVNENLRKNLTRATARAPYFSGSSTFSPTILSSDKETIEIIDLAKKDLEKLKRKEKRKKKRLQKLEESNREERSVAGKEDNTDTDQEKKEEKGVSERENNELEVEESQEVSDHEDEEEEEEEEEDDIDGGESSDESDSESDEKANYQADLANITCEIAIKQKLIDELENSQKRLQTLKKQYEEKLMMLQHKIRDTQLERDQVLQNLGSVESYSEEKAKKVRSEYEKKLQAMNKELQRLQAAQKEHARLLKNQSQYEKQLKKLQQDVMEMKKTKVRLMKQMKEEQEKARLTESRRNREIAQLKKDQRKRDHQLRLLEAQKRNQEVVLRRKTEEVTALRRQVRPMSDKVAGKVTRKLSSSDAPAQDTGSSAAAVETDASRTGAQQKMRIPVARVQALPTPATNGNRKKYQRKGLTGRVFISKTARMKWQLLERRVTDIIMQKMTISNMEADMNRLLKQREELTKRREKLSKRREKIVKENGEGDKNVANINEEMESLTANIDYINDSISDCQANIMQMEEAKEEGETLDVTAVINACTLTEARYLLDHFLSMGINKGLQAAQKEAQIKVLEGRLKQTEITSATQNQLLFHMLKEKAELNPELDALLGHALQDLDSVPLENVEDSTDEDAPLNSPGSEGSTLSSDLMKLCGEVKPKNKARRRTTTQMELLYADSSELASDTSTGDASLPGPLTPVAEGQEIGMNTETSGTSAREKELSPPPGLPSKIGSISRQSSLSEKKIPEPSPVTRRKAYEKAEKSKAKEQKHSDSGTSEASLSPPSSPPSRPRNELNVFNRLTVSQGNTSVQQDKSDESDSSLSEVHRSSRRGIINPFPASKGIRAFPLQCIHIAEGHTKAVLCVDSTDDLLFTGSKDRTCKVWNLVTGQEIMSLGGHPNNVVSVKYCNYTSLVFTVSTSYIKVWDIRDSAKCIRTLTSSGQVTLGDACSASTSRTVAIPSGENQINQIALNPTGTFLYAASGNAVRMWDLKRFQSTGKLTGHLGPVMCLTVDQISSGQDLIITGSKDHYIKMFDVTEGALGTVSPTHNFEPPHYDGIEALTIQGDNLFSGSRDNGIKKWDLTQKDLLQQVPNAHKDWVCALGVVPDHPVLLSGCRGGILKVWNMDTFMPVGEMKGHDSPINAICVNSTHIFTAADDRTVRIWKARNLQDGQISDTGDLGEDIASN
Sequence of UniProt Q8WWC4 (Q8WWC4 whole entry, looked up): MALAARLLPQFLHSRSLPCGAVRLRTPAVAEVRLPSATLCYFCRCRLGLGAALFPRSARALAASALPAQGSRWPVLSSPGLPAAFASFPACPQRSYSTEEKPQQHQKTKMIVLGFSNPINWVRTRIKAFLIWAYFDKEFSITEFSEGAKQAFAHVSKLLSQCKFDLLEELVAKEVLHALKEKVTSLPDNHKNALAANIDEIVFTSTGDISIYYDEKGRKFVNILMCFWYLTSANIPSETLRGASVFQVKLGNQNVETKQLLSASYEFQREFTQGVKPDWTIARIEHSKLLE
Sequence of UniProt Q8WV07 (Q8WV07 whole entry, looked up): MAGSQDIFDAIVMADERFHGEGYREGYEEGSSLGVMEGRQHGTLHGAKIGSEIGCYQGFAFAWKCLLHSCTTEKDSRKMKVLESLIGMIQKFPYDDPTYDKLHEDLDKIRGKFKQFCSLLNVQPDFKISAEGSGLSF
Sequence of UniProt Q9BY66 (Q9BY66 whole entry, looked up): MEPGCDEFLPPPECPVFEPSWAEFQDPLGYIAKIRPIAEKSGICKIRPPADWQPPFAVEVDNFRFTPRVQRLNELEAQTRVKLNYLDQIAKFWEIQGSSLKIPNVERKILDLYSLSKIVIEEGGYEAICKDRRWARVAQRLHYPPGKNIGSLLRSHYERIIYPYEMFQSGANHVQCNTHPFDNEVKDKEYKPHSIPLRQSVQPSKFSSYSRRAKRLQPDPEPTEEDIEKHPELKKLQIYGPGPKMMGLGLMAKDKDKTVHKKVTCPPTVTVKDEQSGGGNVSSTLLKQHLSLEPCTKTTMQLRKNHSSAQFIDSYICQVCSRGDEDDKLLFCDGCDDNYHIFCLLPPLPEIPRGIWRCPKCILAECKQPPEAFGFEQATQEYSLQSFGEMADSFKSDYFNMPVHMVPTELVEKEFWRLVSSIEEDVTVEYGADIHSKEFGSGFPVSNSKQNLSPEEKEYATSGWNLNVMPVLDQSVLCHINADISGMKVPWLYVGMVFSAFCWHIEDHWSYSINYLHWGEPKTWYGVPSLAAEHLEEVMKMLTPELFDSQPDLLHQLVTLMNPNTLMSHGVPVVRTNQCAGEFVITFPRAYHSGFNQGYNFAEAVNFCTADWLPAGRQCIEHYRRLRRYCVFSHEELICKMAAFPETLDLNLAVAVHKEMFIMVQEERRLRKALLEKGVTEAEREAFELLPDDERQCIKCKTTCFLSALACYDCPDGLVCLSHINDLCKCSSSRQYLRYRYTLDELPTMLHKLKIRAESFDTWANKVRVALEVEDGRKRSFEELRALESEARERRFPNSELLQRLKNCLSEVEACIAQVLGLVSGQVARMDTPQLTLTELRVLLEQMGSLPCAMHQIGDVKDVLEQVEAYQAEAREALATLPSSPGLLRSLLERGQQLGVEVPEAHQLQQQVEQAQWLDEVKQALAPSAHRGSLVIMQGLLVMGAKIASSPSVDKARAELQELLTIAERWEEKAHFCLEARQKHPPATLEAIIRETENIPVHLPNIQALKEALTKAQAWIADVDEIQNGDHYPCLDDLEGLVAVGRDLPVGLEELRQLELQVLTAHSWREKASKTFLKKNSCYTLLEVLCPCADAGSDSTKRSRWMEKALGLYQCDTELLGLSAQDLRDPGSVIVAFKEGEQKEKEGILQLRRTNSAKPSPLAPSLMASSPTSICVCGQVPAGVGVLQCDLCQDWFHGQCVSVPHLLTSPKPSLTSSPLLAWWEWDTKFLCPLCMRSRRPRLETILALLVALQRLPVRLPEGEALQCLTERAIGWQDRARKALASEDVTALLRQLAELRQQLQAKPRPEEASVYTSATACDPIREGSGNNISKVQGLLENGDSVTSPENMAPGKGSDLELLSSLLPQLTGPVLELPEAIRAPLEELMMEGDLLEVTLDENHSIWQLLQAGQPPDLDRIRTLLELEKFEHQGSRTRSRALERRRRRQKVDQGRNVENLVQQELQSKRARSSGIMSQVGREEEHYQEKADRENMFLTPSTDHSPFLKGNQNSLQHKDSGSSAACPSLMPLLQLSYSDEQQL
Sequence of UniProt P27448 (P27448 whole entry, looked up): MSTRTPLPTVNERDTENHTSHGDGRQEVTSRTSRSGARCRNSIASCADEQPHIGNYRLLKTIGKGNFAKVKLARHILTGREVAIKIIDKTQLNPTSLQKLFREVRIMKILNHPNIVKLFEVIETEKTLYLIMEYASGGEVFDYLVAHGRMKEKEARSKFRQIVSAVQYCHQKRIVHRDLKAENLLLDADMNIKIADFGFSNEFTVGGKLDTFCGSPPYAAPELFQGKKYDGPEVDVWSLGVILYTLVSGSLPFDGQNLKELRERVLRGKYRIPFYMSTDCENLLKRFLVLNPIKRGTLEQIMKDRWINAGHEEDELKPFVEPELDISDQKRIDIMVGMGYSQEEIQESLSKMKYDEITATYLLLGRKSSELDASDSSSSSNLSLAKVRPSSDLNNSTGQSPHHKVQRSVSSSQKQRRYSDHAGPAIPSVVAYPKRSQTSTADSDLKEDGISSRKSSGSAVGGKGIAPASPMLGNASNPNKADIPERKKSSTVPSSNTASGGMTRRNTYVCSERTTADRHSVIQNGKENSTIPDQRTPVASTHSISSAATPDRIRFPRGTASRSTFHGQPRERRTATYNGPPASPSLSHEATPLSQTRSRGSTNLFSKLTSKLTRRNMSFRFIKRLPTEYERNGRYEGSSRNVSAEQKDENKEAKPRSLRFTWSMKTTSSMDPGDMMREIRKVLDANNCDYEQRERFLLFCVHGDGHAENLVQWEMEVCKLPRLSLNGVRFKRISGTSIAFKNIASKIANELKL
Sequence of UniProt Q96LU5 (Q96LU5 whole entry, looked up): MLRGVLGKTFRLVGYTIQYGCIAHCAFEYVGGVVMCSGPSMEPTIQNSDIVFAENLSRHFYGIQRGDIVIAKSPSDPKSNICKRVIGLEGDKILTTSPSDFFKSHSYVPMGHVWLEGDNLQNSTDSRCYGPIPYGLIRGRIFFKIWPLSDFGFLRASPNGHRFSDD

Row | Target | log2 fold change
1 | LTV1 (UniProt Q96GA3) | -0.097 (inactive)
2 | LMNB1 (UniProt P20700) | -0.002 (inactive)
3 | LNPK (UniProt Q9C0E8) | 0.025 (inactive)
4 | LDAH isoform 2 (UniProt Q9H6V9) | 0.004 (inactive)
5 | IL27RA (UniProt Q6UWB1) | -0.169 (inactive)
6 | KIF2C (UniProt Q99661) | 0.006 (inactive)
7 | LAMP2 (UniProt P13473) | 0.005 (inactive)
8 | LMNB2 (UniProt Q03252) | -0.001 (inactive)
9 | MAP1LC3B2 (UniProt A6NCE7) | -0.003 (inactive)
10 | METAP1D (UniProt Q6UB28) | -0.029 (inactive)
11 | LIMD1 (UniProt Q9UGP4) | -0.078 (inactive)
12 | MED17 (UniProt Q9NVC6) | 0.016 (inactive)
13 | KIF3A (UniProt Q9Y496) | -0.129 (inactive)
14 | IKZF1 (UniProt Q13422) | 0.128 (inactive)
15 | KSR1 (UniProt Q8IVT5) | -0.028 (inactive)
16 | MAIP1 (UniProt Q8WWC4) | -0.002 (inactive)
17 | LPGAT1 (UniProt Q92604) | -0.059 (inactive)
18 | LTO1 (UniProt Q8WV07) | 0.017 (inactive)
19 | LARP4 isoform 4 (UniProt Q71RC2) | 0.01 (inactive)
20 | IMMP1L (UniProt Q96LU5) | -0.022 (inactive)

Row | Target | log2 fold change
21 | LRBA (UniProt P50851) | -0.008 (inactive)
22 | LMBRD2 (UniProt Q68DH5) | 0.082 (inactive)
23 | MAP2K2 (UniProt P36507) | -0.011 (inactive)
24 | ITM2B (UniProt Q9Y287) | -0.047 (inactive)
25 | IPO13 (UniProt O94829) | -0.047 (inactive)
26 | ILRUN (UniProt Q9H6K1) | 0.048 (inactive)
27 | IRF2BPL (UniProt Q9H1B7) | -0.016 (inactive)
28 | LDLR (UniProt P01130) | 0.095 (inactive)
29 | LUC7L3 (UniProt O95232) | -0.04 (inactive)
30 | MAP2K7 isoform 4 (UniProt O14733) | -0.027 (inactive)
31 | MDC1 (UniProt Q14676) | 0.032 (inactive)
32 | MAP2K1 (UniProt Q02750) | -0.011 (inactive)
33 | MARK3 (UniProt P27448) | -0.002 (inactive)
34 | KIF21A isoform 4 (UniProt Q7Z4S6) | -0.028 (inactive)
35 | LEMD3 (UniProt Q9Y2U8) | -0.013 (inactive)
36 | KDM5D isoform 3 (UniProt Q9BY66) | -0.021 (inactive)
37 | IK (UniProt Q13123) | 0.027 (inactive)
38 | KLC2 (UniProt Q9H0B6) | 0.017 (inactive)
39 | INPP5B (UniProt P32019) | -0.008 (inactive)

From the supplement of paper PMC10849652
